Test results published in PubChem BioAssay (NCI).
Several values for one entry are separate records, joined by “and”; a condition that tells them apart may be missing. Identical values can stand only once. About 79,000 compounds went through this panel and 15% of them were active in at least one assay; those are over-represented in the sample as a whole. No stated cut-off is given here; in the data, active means growth inhibition above about 70%; inactive means the rest.

Legend:
[1] = NCI Yeast Anticancer Drug Screen. Data for the rad50 strain (AID 155);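 further: 0% = growth of vehicle-only cultures of the same strain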; details: S. cerevisiae rad50 strain growth inhibition, stronger effect = higher value; at 50.0 µM unless noted
Summary of the method: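 Genetically altered yeast (DNA repair pathway); compound treatment; growth inhibition vs vehicle ctrl.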

[2] = NCI Yeast Anticancer Drug Screen. Data for the mec2-1 strain (AID 157); details: S. cerevisiae mec2-1 strain, stronger effect = higher value; at 50.0 µM unless noted
Summary of the method: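 Vehicle-treated cultures served as reference for growth inhibition of compound-exposed mec2-1 yeast.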

[3] = NCI Yeast Anticancer Drug Screen. Data for the sgs1 mgt1 strain (AID 161);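 further: 0% = growth of cultures given vehicle only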; details: S. cerevisiae sgs1 mgt1 strain, stronger effect = higher value; at 50.0 µM unless noted
Summary of the method: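 Read-out: growth inhibition vs vehicle controls. Cells: mutant yeast strain deficient in DNA damage repair.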

[4] = NCI Yeast Anticancer Drug Screen. Data for the cln2 rad14 strain (AID 165);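 further: 0% = growth equal to vehicle treated cultures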; details: S. cerevisiae cln2 rad14 strain, stronger effect = higher value; at 50.0 µM unless noted
Summary of the method: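 Each compound was tested on cln2 rad14 yeast. Inhibition of growth was calculated against vehicle-exposed controls.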

[5] = NCI Yeast Anticancer Drug Screen. Data for the bub3 strain (AID 167); details: S. cerevisiae bub3 mutant strain, stronger effect = higher value; at 50.0 µM unless noted
Summary of the method: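 Yeast carrying a defined mutation is treated with each compound, and growth is compared with that of vehicle-exposed cells to give inhibition.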

[6] = NCI Yeast Anticancer Drug Screen. Data for the mlh1 rad18 strain (AID 175); details: S. cerevisiae mlh1 rad18 strain growth inhibition, stronger effect = higher value; at 50.0 µM unless noted
Summary of the method: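 Vehicle-treated cultures served as the reference for growth inhibition in a yeast strain carrying DNA damage repair alterations exposed to each compound.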

Measured: growth inhibition

CSc1ncc(C(N)=O)c(N)n1
inactive: [1] -2.05% and 12% | [2] 3.5% and -12.9% | [3] -3.35% and -9.65% | [4] -38% and -12.4% | [5] -6.7% and -12.6% | [6] 2.45% and 13.2%

CCOc1cccc(C=N)c1O
inactive: [1] 35.8% | [2] -0.55% | [3] 51.9% | [4] 36.4% | [5] -1.75% | [6] 46.5%

CCN(CC)C(=O)c1cc(OC)c(C(=O)N(CC)CC)cc1OC
inactive: [1] -21.9% | [2] -0.35% | [3] 4.15% | [4] -15.2% | [5] -9.4% | [6] -8.2%

O=C1[C@H]2ON(c3ccccc3)C(c3ccccc3)[C@H]2C(=O)N1c1ccc(Cc2ccc(N3C(=O)[C@@H]4ON(c5ccccc5)C(c5ccccc5)[C@@H]4C3=O)cc2)cc1 (stereo not given in full)
inactive: [1] 3.1% | [2] 3.45% | [3] 12.6% | [4] 21.5% | [5] 26.5% | [6] 11.8%

CC(=O)OC/C(=C/C#N)C1CCC2C3CC=C4CC(OC(C)=O)CCC4(C)C3CCC12C (stereo not given)
inactive: [1] 15.6% | [2] -1.25% | [3] -3.75% | [4] -12.8% | [5] -2.15% | [6] 8.65%

CC1=C2CC3=C(C)C(=O)O[C@H]3C[C@@H](C)[C@@H]2CC1
inactive: [1] 15.2% | [2] 9.9% | [3] 26% | [4] 1.15% | [5] 33.8% | [6] 2.45%

Brc1ccc(-c2ccccc2)cc1
inactive: [1] 28.8% | [2] 17.8% | [3] 17.2% | [4] 15.1% | [5] 8.9% | [6] 21.4%

C=CCCC(=O)CC(=O)OCc1ccccc1
inactive: [1] -7.2% | [2] -31% | [3] -1.15% | [4] 8.05% | [5] -37% | [6] 16.1%

COC(=O)c1cc2ccc(OC(C)=O)c(OC(C)=O)c2cn1
inactive: [1] 20.2% | [2] -20.2% | [3] 6.05% | [4] 9.3% | [5] 3.35% | [6] 19.9%

O=C(c1ccccc1)C(c1ccccc1)C(Cl)c1ccccc1 (stereo not given)
inactive: [1] 21.4% | [2] 30.8% | [3] 31.4% | [4] 3% | [5] -3.2% | [6] 19%

O=C(c1ccccc1)C1(c2ccccc2)OC1(C(=O)c1ccccc1)c1ccccc1 (stereo not given)
inactive: [1] 15.4% | [2] -4.75% | [3] 7.5% | [4] -7.65% | [5] -3.3% | [6] 4.2%

COCN1C(=N)C(C(=O)OC(C)(C)C)=C2C=C(O)C=CC21C (stereo not given)
inactive: [1] -4.5% | [2] 14.7% | [3] -23.4% | [4] 9.1% | [5] 22.2% | [6] 2.55%

N[N+]#COC1C(C(=O)NN)C1C(=O)NN (stereo not given)
inactive: [1] -15.9% | [2] -10.4% | [3] -17.5% | [4] 7.75% | [5] 7.05% | [6] -17.9%

CCOC(=O)NNC(=O)Nc1ccc(O[Si](C)(C)C)cc1
inactive: [1] 13.4% | [2] 10% | [3] 10.3% | [4] 17.1% | [5] 9.75% | [6] 10.9%

Brc1cc(Br)cc(CN2CCOCC2)c1
inactive: [1] 34% | [2] 15.1% | [3] 49.6% | [4] 48% | [5] 56.8% | [6] 46.2%

C=C1CCCC(C)(C)[C@@H]1CC/C(C)=C/Cn1c2cccc(=O)c-2nc2ccccc21
inactive: [1] 12.8% | [2] 6.75% | [3] 2.15% | [4] 2.4% | [5] -17.4% | [6] 19.2%

O=c1ccn(C2OC(COC3CCCCO3)C(OC3CCCCO3)C2OC2CCCCO2)c(=O)n1-c1ccccc1 (stereo not given)
inactive: [1] 39.7% | [2] -4.8% | [3] 10.1% | [4] -1.4% | [5] -2.65% | [6] 5.25%

NC(CCO)P(=O)(O)O (stereo not given)
inactive: [1] 13.3% | [2] -6.05% | [3] -20.2% | [4] -55.7% | [5] 2.05% | [6] -4.6%

O=C(NCCCl)Nc1c(Cl)cccc1Cl
inactive: [1] -4.6% | [2] 14.3% | [3] 6% | [4] -18.6% | [5] 1.8% | [6] -4.2%

CC(=O)OC(C(=O)NNC(=O)OC(C)(C)C)c1ccccc1 (stereo not given)
inactive: [1] -35.6% | [2] -49.4% | [3] -38% | [4] -19.4% | [5] -13.4% | [6] -29.2%
